A short description of assay [1]: NCI Yeast Anticancer Drug Screen. Data for the rad50 strain (AID 155).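 Further: 0% = growth of vehicle-only cultures of the same strain.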 The conditions noted are these: S. cerevisiae rad50 strain growth inhibition, active compounds read high. The gist of the method:
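Relative growth inhibition (compound vs vehicle) was measured in yeast with a defined repair-gene alteration.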

Assay [2] in a line: NCI Yeast Anticancer Drug Screen. Data for the mec2-1 strain (AID 157). The note with it: S. cerevisiae mec2-1 strain, active compounds read high. An outline of the steps: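 Yeast mec2-1 mutant treated with compound. Readout: growth inhibition vs vehicle controls.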
The nature of assay [3]: NCI Yeast Anticancer Drug Screen. Data for the sgs1 mgt1 strain (AID 161).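 Further: 0% = growth of cultures given vehicle only.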 The conditions noted are these: S. cerevisiae sgs1 mgt1 strain, active compounds read high. The gist of the method:
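Test agents were incubated with a DNA-repair-mutant yeast strain. Growth was then read and compared against vehicle-treated controls.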

Assay [4] in a line: NCI Yeast Anticancer Drug Screen. Data for the cln2 rad14 strain (AID 165).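 Further: 0% = growth equal to vehicle treated cultures.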 The note with it: S. cerevisiae cln2 rad14 strain, active compounds read high. The gist of the method: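 cln2 rad14 yeast strain; compound exposure; growth inhibition read vs vehicle controls.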
Assay [5] can be described thus: NCI Yeast Anticancer Drug Screen. Data for the bub3 strain (AID 167). The conditions noted are these: S. cerevisiae bub3 mutant strain, active compounds read high. An outline of the steps:
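Screening used yeast with an engineered genetic alteration affecting cell cycle control. Compound-exposed cultures were compared with vehicle cultures, and reduced growth was taken as inhibition.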

The nature of assay [6]: NCI Yeast Anticancer Drug Screen. Data for the mlh1 rad18 strain (AID 175). The conditions noted are these: S. cerevisiae mlh1 rad18 strain growth inhibition, active compounds read high. The gist of the method: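 Yeast w/ defined DNA-repair lesions; compound exposure; growth vs vehicle controls → % inhibition.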
The mark [7] stands for this setting: at 5.0 µM (retest, dose inferred, filed as 0.5).
[8] abbreviates: at 50.0 µM (retest, dose inferred, filed as 5.0).

Compounds without any hit were thinned out: in the full panel of roughly 79,000, 15% have a hit. Unmarked numbers belong to inactive results. Activity calls are given as the source filed them. No stated cut-off is given here; in the data, active means growth inhibition above about 70%; inactive means the rest.

For `CCOc1ccc(C(=O)CCN2CCOCC2)cc1`, the growth inhibition is 8% in assay [1] (setting [7]); 40% in assay [1] (setting [8]); 77.5% (active) in assay [1] (at 50.0 µM); 14% in assay [2] (setting [7]); 27% in assay [2] (setting [8]); 42.1% in assay [2] (at 50.0 µM). Moreover, the growth inhibition in assay [3] (setting [7]) is 20%; in assay [3] (setting [8]) it was 53%; in assay [3] (at 50.0 µM), 57%; in assay [4] (setting [7]), 15%; in assay [4] (setting [8]), 59%; in assay [4] (at 50.0 µM), 52.9%. The growth inhibition in assay [5] (setting [7]) was 14%; in assay [5] (setting [8]) it was 46%; in assay [5] (at 50.0 µM) it was 46%; in assay [6] (setting [7]) it was 6%; in assay [6] (setting [8]), 35%; in assay [6] (at 50.0 µM), 55.3%.
In the case of `CCCCCCCCCCCCCCCCCC[n+]1cccc(C(=O)N2CCOCC2)c1`, the growth inhibition in assay [1] (setting [7]) is 91% (active); in assay [1] (setting [8]), 99% (active); in assay [1] (at 50.0 µM), 99.8% (active); in assay [2] (setting [7]) it was 86% (active); in assay [2] (setting [8]), 100% (active); in assay [2] (at 50.0 µM) it was 99.8% (active). Besides, the growth inhibition is 99% (active) in assay [3] (setting [7]); 100% (active) in assay [3] (setting [8]); 99.8% (active) in assay [3] (at 50.0 µM); 60% in assay [4] (setting [7]); 99% (active) in assay [4] (setting [8]); 99.3% (active) in assay [4] (at 50.0 µM). The growth inhibition is 86% (active) in assay [5] (setting [7]); 99% (active) in assay [5] (setting [8]); 99.7% (active) in assay [5] (at 50.0 µM); 97% (active) in assay [6] (setting [7]); 100% (active) in assay [6] (setting [8]); 99.8% (active) in assay [6] (at 50.0 µM).
On to `CCOC(=O)Nc1nc2ccc(Cn3cccc3)cc2[nH]1`, for which the growth inhibition was 25% in assay [1] (setting [7]); 31% in assay [1] (setting [8]); 17.8% in assay [1] (at 50.0 µM); 19% in assay [2] (setting [7]); 22% in assay [2] (setting [8]); -12.5% in assay [2] (at 50.0 µM). For the same molecule, the growth inhibition in assay [3] (setting [7]) is 24%; in assay [3] (setting [8]), 24%; in assay [3] (at 50.0 µM) it was 10.9%; in assay [4] (setting [7]), 33%; in assay [4] (setting [8]), 24%; in assay [4] (at 50.0 µM), 6.05%. The growth inhibition in assay [5] (setting [7]) was 22%; in assay [5] (setting [8]) it was 24%; in assay [5] (at 50.0 µM), -1.9%; in assay [6] (setting [7]) it was 25%; in assay [6] (setting [8]) it was 23%; in assay [6] (at 50.0 µM), -0.95%.
In the case of `C(=N\NC1=NCCN1)/c1ccc(-c2cn3cc(/C=N/NC4=NCCN4)ccc3n2)cc1`, the growth inhibition was 99% (active) in assay [1] (setting [7]); 99% (active) in assay [1] (setting [8]); 99.1% (active) in assay [1] (at 50.0 µM); 100% (active) in assay [2] (setting [7]); 99% (active) in assay [2] (setting [8]); 97.8% (active) in assay [2] (at 50.0 µM). Further, the growth inhibition in assay [3] (setting [7]) was 99% (active); in assay [3] (setting [8]), 100% (active); in assay [3] (at 50.0 µM), 99.3% (active); in assay [4] (setting [7]), 92% (active); in assay [4] (setting [8]), 98% (active); in assay [4] (at 50.0 µM), 98.1% (active). The growth inhibition in assay [5] (setting [7]) is 98% (active); in assay [5] (setting [8]) it was 99% (active); in assay [5] (at 50.0 µM), 99.3% (active); in assay [6] (setting [7]) it was 99% (active); in assay [6] (setting [8]), 99% (active); in assay [6] (at 50.0 µM), 99.4% (active).
As to `O=C1OC2(c3ccc(O)cc3Oc3cc(O)ccc32)c2c1c(-c1ccccc1)c(-c1ccccc1)c(-c1ccccc1)c2-c1ccccc1`, the growth inhibition is 26% in assay [1] (setting [7]); 83% (active) in assay [1] (setting [8]); 76.7% (active) in assay [1] (at 50.0 µM); 13% in assay [2] (setting [7]); 52% in assay [2] (setting [8]); 36.6% in assay [2] (at 50.0 µM). Further, the growth inhibition is 14% in assay [3] (setting [7]); 50% in assay [3] (setting [8]); 39.9% in assay [3] (at 50.0 µM); -10% in assay [4] (setting [7]); 34% in assay [4] (setting [8]); -14.4% in assay [4] (at 50.0 µM). The growth inhibition in assay [5] (setting [7]) is -1%; in assay [5] (setting [8]) it was 59%; in assay [5] (at 50.0 µM), 50.9%; in assay [6] (setting [7]) it was 6%; in assay [6] (setting [8]), 73% (active); in assay [6] (at 50.0 µM), 62.8%.
Take `CC(C)(C)OC(=O)N(CCCCNCc1ccc2ccccc2c1)CCCNCc1ccc2ccccc2c1`: the growth inhibition is 17% in assay [1] (setting [7]); 99% (active) in assay [1] (setting [8]); 91% (active) in assay [1] (at 50.0 µM); 19% in assay [2] (setting [7]); 99% (active) in assay [2] (setting [8]); 92.6% (active) in assay [2] (at 50.0 µM). Moreover, the growth inhibition was -7% in assay [3] (setting [7]); 99% (active) in assay [3] (setting [8]); 76.5% (active) in assay [3] (at 50.0 µM); 3% in assay [4] (setting [7]); 98% (active) in assay [4] (setting [8]); 89% (active) in assay [4] (at 50.0 µM). The growth inhibition was 18% in assay [5] (setting [7]); 97% (active) in assay [5] (setting [8]); 90.5% (active) in assay [5] (at 50.0 µM); 26% in assay [6] (setting [7]); 99% (active) in assay [6] (setting [8]); 91% (active) in assay [6] (at 50.0 µM).
For `Nn1c2ccccc2c2ccccc21`, the growth inhibition is -106% in assay [1] (setting [7]); -52% in assay [1] (setting [8]); 35% in assay [1] (at 50.0 µM); -44% in assay [2] (setting [7]); -53% in assay [2] (setting [8]); 11.8% in assay [2] (at 50.0 µM). Also, the growth inhibition is -32% in assay [3] (setting [7]); -25% in assay [3] (setting [8]); 8.1% in assay [3] (at 50.0 µM); -54% in assay [4] (setting [7]); -77% in assay [4] (setting [8]); 12% in assay [4] (at 50.0 µM). Also, the growth inhibition in assay [5] (setting [7]) was -72%; in assay [5] (setting [8]) it was -80%; in assay [5] (at 50.0 µM), -6%; in assay [6] (setting [7]), -78%; in assay [6] (setting [8]), 6%; in assay [6] (at 50.0 µM), 75.1% (active).
On to `COc1ccccc1NC(=O)O/N=C(/Cl)C(C)C`, for which the growth inhibition in assay [1] (setting [7]) was 1%; in assay [1] (setting [8]), 70% (active); in assay [1] (at 50.0 µM) it was -4.65%; in assay [2] (setting [7]) it was 3%; in assay [2] (setting [8]), 70% (active); in assay [2] (at 50.0 µM), 52%. Moreover, the growth inhibition in assay [3] (setting [7]) was -32%; in assay [3] (setting [8]), 71% (active); in assay [3] (at 50.0 µM), 37.6%; in assay [4] (setting [7]), 40%; in assay [4] (setting [8]), 28%; in assay [4] (at 50.0 µM), 31.9%. In addition, the growth inhibition in assay [5] (setting [7]) was -26%; in assay [5] (setting [8]) it was 95% (active); in assay [5] (at 50.0 µM) it was 80.5% (active); in assay [6] (setting [7]) it was -24%; in assay [6] (setting [8]) it was 41%; in assay [6] (at 50.0 µM), 41.1%.
For `CC(C)(S[S-])S[S-].[Ti].[c-]1[c-][c-][cH-][c-]1.[c-]1[c-][c-][cH-][c-]1`, the growth inhibition in assay [1] (setting [7]) was 23%; in assay [1] (setting [8]) it was 97% (active); in assay [1] (at 50.0 µM), 84.1% (active); in assay [2] (setting [7]) it was -2%; in assay [2] (setting [8]), 98% (active); in assay [2] (at 50.0 µM) it was 57.9%. Also, the growth inhibition in assay [3] (setting [7]) was 10%; in assay [3] (setting [8]) it was 98% (active); in assay [3] (at 50.0 µM), 95.2% (active); in assay [4] (setting [7]) it was 11%; in assay [4] (setting [8]) it was 97% (active); in assay [4] (at 50.0 µM) it was 21.7%. Moreover, the growth inhibition in assay [5] (setting [7]) was 24%; in assay [5] (setting [8]), 98% (active); in assay [5] (at 50.0 µM) it was 46.4%; in assay [6] (setting [7]) it was 31%; in assay [6] (setting [8]), 98% (active); in assay [6] (at 50.0 µM), 87.3% (active).

The values are drawn from PubChem BioAssay (NCI).
